Screening results as filed in PubChem BioAssay.
The list is not random: actives were taken first. Their share in the collection is about 6.7%.
T cruzi growth-1 – T. cruzi proliferation inhibition | T. cruzi beta-gal in NIH3T3, GalScreen luminescence, 90 h | inhibition, % at 8.34 µM | 77,000 tested, 5.9% active;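 active = mean inhibition above about 93%, with at least 55% of replicates each passing it, limit read from the data, passing the limit was not always enough; inconclusive = only one of those two conditions holds; inactive = neither condition holds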
C diff HTS – blocks growth of Clostridium difficile; 86,000 tested, 0.25% active; AID 1259249; Clostridium difficile clinical isolate growth, OD600, 24 h; active compounds read low; growth activity, negative = inhibition, % at 16 µg/mL (by protocol);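 active = mean growth activity at or below -80% and every replicate also at or below -80%; inconclusive = mean at or below -80% but some replicate above -80%; inactive = mean growth activity above -80%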;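 note: 0% = DMSO wells and -100% = levofloxacin 16 µg/mL wells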
Pf Dd2 inh – inhibitors of Plasmodium falciparum Dd2 growth; P. falciparum Dd2 growth, SYBR Green, 72 h; active compounds read low; activity change, % at 10 µM; 94,000 tested, 2.3% active; in the data active = activity change below about -80%; inconclusive = no clear call, values can overlap the other calls
T cruzi growth-2 – Trypanosoma cruzi proliferation inhibition; inhibition, % at 8.35 µM; 5,600 tested, 72% active; T. cruzi beta-gal in NIH3T3, GalScreen luminescence, 90 h; AID 651739; shares compounds with T cruzi growth-1;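 active = mean replicate inhibition above about 95% and at least 55% of replicates individually reaching it, limit read from the data; inconclusive = only one of the two criteria is met; inactive = neither criterion is met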
T cruzi growth-3 – Trypanosoma cruzi proliferation inhibition. shares compounds with T cruzi growth-1. T. cruzi beta-gal in NIH3T3, GalScreen luminescence, 90 h. inhibition, % at 2.09 µM. 5,600 tested, 21% active. AID 651740;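 active = mean inhibition above about 95%, with at least 55% of replicates also reaching it, limit read from the data; inconclusive = meets just one of the two conditions; inactive = meets neither condition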;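 note: plate controls were neutral control median for no effect and positive control median for full effect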
NIH3T3 tox – NIH/3T3 (mouse) viability loss; shares compounds with T cruzi growth-1; NIH/3T3 viability, CellTiter-Glo ATP luminescence, 90 h; cytotoxicity (signal decrease), % at 8.35 µM; 5,600 tested, 14% active;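 active = mean signal decrease across replicates above about 35% based on untreated-well scatter, with enough replicates individually passing, limit read from the data; inconclusive = no rule stated though some were filed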;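 note: 0% = median of neutral control wells and 100% = median of positive control wells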
NIH3T3 tox 2 – kills mouse NIH/3T3 fibroblasts; inhibition, % at 24.9 µM; NIH/3T3 viability, CellTiter-Glo ATP luminescence, 90 h; shares compounds with T cruzi growth-1; 5,600 tested, 56% active;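 active = mean loss of cell viability signal at or above a set limit, and enough replicates individually reaching it; inconclusive = meets only the mean limit or only the replicate share; inactive = meets neither condition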;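 note: 0% = median of neutral control wells and 100% = median of positive control wells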
Active calls of the source: *; ? = inconclusive; nt = no result shown.

SMILES | T cruzi growth-1 | C diff HTS | Pf Dd2 inh | T cruzi growth-2 | T cruzi growth-3 | NIH3T3 tox | NIH3T3 tox 2
C[C@@H](O)C#Cc1cnc2c(c1)C(=O)N([C@@H](C)CO)C[C@H](C)[C@H](CN(C)Cc1ccccn1)O2 | 0.0 | 1.2 | 36.0 | nt | nt | nt | nt
C[C@H](CO)N1C[C@H](C)[C@@H](CN(C)Cc2ccc(C(F)(F)F)cc2)Oc2c(NC(=O)Nc3ccccc3)cccc2C1=O | 83.7 | 5.3 | -40.7 | nt | nt | nt | nt
COc1ccc(S(=O)(=O)Nc2ccc3c(c2)C(=O)N([C@@H](C)CO)C[C@@H](C)[C@@H](CN(C)S(=O)(=O)c2ccc(F)cc2)OCCCC[C@H](C)O3)cc1 | 44.5 | 11.3 | -62.6 | nt | nt | nt | nt
CC1C=NC(S(=O)(=O)N2CC[C@H]3[C@@H](CO)N(C)c4ccc(-c5ccccc5)cc4[C@H]32)=N1 (stereo partly drawn) | 90.7 | -6.4 | 18.4 | nt | nt | nt | nt
O=C(C[C@@H]1C=C[C@H](NC(=O)c2ccccc2)[C@H](CO)O1)NCc1ccc(Oc2ccccc2)cc1 | 20.5 | nt | -3.3 | nt | nt | nt | nt
O=C(C1CC1)N1CC[C@@H]2[C@H]1c1cc(-c3cccc(F)c3)ccc1N[C@@H]2CO | 114.7* | -27.6 | -23.3 | 104.7* | 102.6* | 4.3 | 28.0*
COc1ccc(NC(=O)N2CCCCN3[C@H](CO)[C@@H](c4ccc(C#Cc5ccccn5)cc4)[C@@H]3C2)cc1 | ? | 1.8 | -19.5 | 111.2* | 92.2 | -3.2 | 13.5
C[C@H]1CCCCO[C@@H](CN(C)Cc2ccc(C(F)(F)F)cc2)[C@@H](C)CN([C@@H](C)CO)C(=O)c2cc(NS(=O)(=O)c3ccc(Cl)cc3)ccc2O1 | 93.2 | 30.1 | -28.4 | nt | nt | nt | nt
C[C@H](CO)N1C[C@H](C)[C@@H](CN(C)C(=O)Nc2cccc3ccccc23)OCCCC[C@H](C)Oc2ccc(NS(=O)(=O)c3ccccc3)cc2C1=O | nt | nt | -54.1 | nt | nt | nt | nt
N#C[C@@H]1[C@H](c2ccc(C3=CCCCC3)cc2)[C@@H](CO)N1S(=O)(=O)c1ccccc1 | 37.6 | 0.3 | -13.5 | nt | nt | nt | nt
C[C@@H]1CN([C@H](C)CO)C(=O)c2cc(C3=CCCC3)cnc2O[C@@H]1CN(C)C(=O)Cc1ccncc1 | 95.8* | -2.4 | -31.3 | 25.0 | -13.1 | -9.4 | 28.3*
C[C@H]1CN([C@@H](C)CO)S(=O)(=O)c2ccc(C#CC3CCCC3)cc2O[C@H]1CN(C)C(=O)Cc1ccccc1 | nt | 12.6 | -8.9 | nt | nt | nt | nt
C[C@H](CO)N1C[C@H](C)[C@@H](CN(C)C(=O)Nc2ccc(F)cc2)Oc2ccc(NC(=O)Cn3cnnn3)cc2CC1=O | 8.4 | nt | 21.1 | nt | nt | nt | nt
C[C@@H]1CN([C@H](C)CO)C(=O)c2cc(NS(=O)(=O)c3cccs3)ccc2O[C@@H](C)CCCCO[C@H]1CN(C)C(=O)Nc1ccc(F)cc1 | 15.0 | 10.5 | -67.8 | nt | nt | nt | nt
C[C@@H]1CN([C@H](C)CO)C(=O)c2cc(NC(=O)Nc3cccc4ccccc34)ccc2O[C@@H](C)CCCCO[C@H]1CN(C)C(=O)C1CCCCC1 | ? | -5.0 | -65.6 | 104.1* | 105.6* | 15.4 | 23.6
C[C@H]1CN([C@@H](C)CO)C(=O)c2cc(/C=C/c3ccccc3)cnc2O[C@@H]1CN(C)S(=O)(=O)c1ccc(F)cc1 | 83.3* | -4.5 | -61.3 | 100.0* | 70.5 | 9.9 | 12.1
O=C(C[C@H]1CC[C@H]2[C@@H](COC[C@@H](O)CN2Cc2ccc3c(c2)OCO3)O1)Nc1ccc(-c2ccccc2)cc1 | 112.7* | 50.7 | -39.8 | 99.0* | 84.5 | 30.6 | 69.4*
C[C@H]1CN([C@@H](C)CO)C(=O)c2cc(NC(=O)C3CCCCC3)ccc2O[C@H]1CN(C)Cc1ccncc1 | 49.0 | -0.7 | 29.1 | nt | nt | nt | nt
CC(C)NC(=O)N(C)C[C@H]1Oc2cc(C#CC(C)(C)O)ccc2S(=O)(=O)N([C@H](C)CO)C[C@@H]1C | -15.1 | 0.3 | 21.1 | nt | nt | nt | nt
N#Cc1ccc(-c2ccc3c(c2)[C@@H]2[C@@H](CCN2C(=O)Cc2ccccc2)[C@@H](CO)N3)cc1 | 98.5* | -0.3 | -59.7 | 100.2* | 100.4* | 7.8 | 39.9*
CC(C)C#Cc1ccc([C@H]2[C@H]3CN(S(=O)(=O)Cc4ccccc4)CCCCN3[C@H]2CO)cc1 | 110.1* | -3.3 | -2.9 | 105.8* | 45.8 | 27.3 | 20.9
O=C(C[C@H]1CC[C@H](NC(=O)C2CCOCC2)[C@@H](CO)O1)Nc1nccs1 | 54.2 | nt | -5.0 | nt | nt | nt | nt
COC(=O)C[C@@H]1CC[C@@H]2[C@H](COc3ccc(NC(=O)Nc4ccc(C#N)cc4)cc3C(=O)N2C)O1 | 60.9 | -2.7 | -39.3 | nt | nt | nt | nt
Cc1ccc(S(=O)(=O)N(C)C[C@@H]2Oc3c(NC(=O)Nc4c(C)noc4C)cccc3C(=O)N([C@@H](C)CO)C[C@H]2C)cc1 | 32.3 | 2.9 | -6.7 | nt | nt | nt | nt
CC(C)C#Cc1ccc([C@@H]2[C@@H](CO)N3CCCCN(S(=O)(=O)Cc4ccccc4)C[C@@H]23)cc1 | 101.1* | 7.6 | -16.7 | 105.0* | 83.5 | 37.1* | 104.3*
SMILES | T cruzi growth-1 | C diff HTS | Pf Dd2 inh | T cruzi growth-2 | T cruzi growth-3 | NIH3T3 tox | NIH3T3 tox 2
CCc1cnc(N2[C@H](C#N)[C@@H](c3ccc(-c4cccc(F)c4)cc3)[C@@H]2CO)s1 | ? | -4.4 | -21.6 | 104.4* | 52.0 | -3.9 | 100.0*
Cc1ccc(-c2ccc3c(c2)O[C@H](CN(C)Cc2cccnc2)[C@H](C)CN([C@H](C)CO)S3(=O)=O)cc1 | 73.0 | -5.6 | -45.1 | nt | nt | nt | nt
Cc1ccccc1-c1ccc([C@@H]2[C@H]3CN(C(=O)Nc4ccc(F)cc4)CCCCN3[C@H]2CO)cc1 | 107.0* | 55.3 | 11.3 | 90.0 | 104.8* | ? | 106.1*
CCC(=O)Nc1ccc2c(c1)C(=O)N(C)C[C@H](OC)[C@H](C)CN(C(=O)CC1CC1)[C@H](C)CO2 | -1.4 | nt | 42.3 | nt | nt | nt | nt
C[C@@H]1CN([C@@H](C)CO)S(=O)(=O)c2ccc(C#CC3CC3)cc2O[C@H]1CN(C)Cc1ccccc1 | 119.8* | 1.1 | -51.5 | 95.0* | 76.4 | 49.6* | 106.3*
Cc1ccc(S(=O)(=O)Nc2ccc3c(c2)C(=O)N([C@@H](C)CO)C[C@H](C)[C@@H](CN(C)C(=O)Nc2ccccc2)OCCCC[C@@H](C)O3)cc1 | 9.5 | nt | ? | nt | nt | nt | nt
O=C(C[C@H]1CC[C@@H]2[C@H](COC[C@@H](O)CN2Cc2ccccc2)O1)N[C@@H]1CCN(Cc2ccccc2)C1 | 81.2 | 4.4 | -31.8 | nt | nt | nt | nt
O=C(N[C@@H]1C=C[C@@H](CC(=O)N2CCOCC2)O[C@@H]1CO)c1ccc2c(c1)OCO2 | -23.5 | -0.7 | -13.5 | nt | nt | nt | nt
CO[C@@H]1CN(C)C(=O)c2cc(NC(=O)c3cnccn3)ccc2OC[C@H](C)N(C(C)=O)C[C@@H]1C | nt | nt | 8.0 | nt | nt | nt | nt
COc1ccc2c3c([nH]c2c1)[C@H](CO)N(C(C)=O)CC31CN(C(=O)c2cccc(F)c2)C1 | nt | -4.2 | 21.0 | nt | nt | nt | nt
COc1ccc2c3c([nH]c2c1)[C@@H](CO)N(C)CC31CCN(C(=O)NC(C)C)CC1 | nt | 6.5 | -43.1 | nt | nt | nt | nt
C[C@H]1CN([C@@H](C)CO)C(=O)Cc2cc(NS(=O)(=O)c3ccc(Cl)cc3)ccc2O[C@H]1CN(C)C(=O)Nc1cccc2ccccc12 | 5.3 | -8.0 | -44.0 | nt | nt | nt | nt
COc1ccccc1CNC(=O)C[C@H]1C[C@H]2c3cc(NC(=O)NC4CCCC4)ccc3O[C@H]2[C@H](CO)O1 | 109.4* | 6.2 | -19.1 | 107.7* | 28.1 | -4.7 | 9.4
